Bioassay records as filed in PubChem BioAssay.
This is a sample that favours compounds with a hit; in the whole collection about 4.2% have one here.
PfHsp90 set2 – growth inhibition of yeast expressing Plasmodium Hsp90 | S. cerevisiae expressing PfHsp90, BacTiter-Glo ATP, 48 h; yeast lacking PDR1 and PDR3 efflux regulators | inhibition, % at 9.4 µM | 310,000 compounds, 0.32% hits;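 active = every replicate shows inhibition above about 80%, whatever the replicate mean, limit read from the data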;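 note: 0% = DMSO neutral controls and 100% = 20 µM radicicol positive controls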
NALP3 yeast inh – blocks the NALP3 inflammasome reconstituted in yeast; Yeast reconstituted NLRP3/ASC/caspase-1, beta-gal luminescence, 24 h; inhibition, % at 10 µM; 330,000 compounds, 0.39% hits;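 active = inhibition of 50% or more; inactive = inhibition below 50%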;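 note: plate controls were induced DMSO wells for no effect and uninduced yeast grown without galactose for full effect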
tim10-1 inh – tim10-1 yeast growth inhibition; S. cerevisiae tim10-1 ts strain growth, BacTiter-Glo, 24 h; inhibition, % at 20 µM; 330,000 compounds, 2.2% hits;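 active = inhibition of at least 40%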;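 note: mutant grown at 25 °C; 0% = DMSO wells with yeast and 100% = wells holding no yeast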
tim23-1 inh – inhibits growth of tim23-1 mutant yeast; AID 463212; 330,000 compounds, 1.3% hits; inhibition, % at 20 µM; S. cerevisiae tim23-1 growth, BacTiter-Glo luminescence, 24 h;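 active = growth inhibition of the mutant yeast at or above 50%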;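 note: temperature-sensitive mutant grown at 25 °C; plate controls were DMSO-treated mutant yeast for no effect and medium wells lacking yeast for full effect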
TIM10 inh – TIM10 yeast growth inhibition | S. cerevisiae TIM10 strain growth, BacTiter-Glo luminescence, 24 h | inhibition, % at 10 µM | 330,000 compounds, 1.4% hits;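 active = inhibition of 40% or more at the single tested concentration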;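 note: wild-type TIM10 isogenic control strain grown at permissive 25 °C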
NALP1 inh – blocks the NALP1 inflammasome reconstituted in yeast; S. cerevisiae NALP1/ASC/caspase-1 growth, X-gal OD620, 72 h; inhibition, % at 10 µM; 280,000 compounds, 0.61% hits; AID 2071; in the data active = inhibition mostly above about 24%, no sharp cut-off; inactive = mostly below about 32%
tim10-1 confirm – tim10-1 yeast growth inhibition, confirmed | shares compounds with tim10-1 inh | AID 463213 | inhibition, % at 20 µM | S. cerevisiae tim10-1 ts strain growth, BacTiter-Glo, 24 h | 7,400 compounds, 56% hits;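 active = inhibition of yeast growth at or above a set limit in either of two repeat tests at 20 µM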;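 note: tim10-1 mutant grown at permissive 25 °C to find synthetic lethal compounds; 0% = DMSO yeast wells and 100% = medium wells without yeast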
tim10 confirm – TIM10 yeast growth inhibition, confirmed. shares compounds with TIM10 inh. S. cerevisiae tim10 strain growth, BacTiter-Glo luminescence, 24 h. inhibition, % at 10 µM. 4,600 compounds, 63% hits;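 active = inhibition of yeast growth at or above a set limit in either of two replicates at 10 µM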;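 note: this counterscreen used the strain with wild-type TIM10; 0% = yeast with DMSO and 100% = medium wells lacking yeast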
Numbers without * were called inactive; ? = inconclusive; · = no result shown.

SMILES	PfHsp90 set2	NALP3 yeast inh	tim10-1 inh	tim23-1 inh	TIM10 inh	NALP1 inh	tim10-1 confirm	tim10 confirm
COc1ccc2cc(C[C@@H]3CC[C@@H](CO)O3)ccc2c1	8	·	12	43	7	·	·	·
Cc1ccc(-n2c(SCC(=O)NC3CCS(=O)(=O)C3)nc3ccccc3c2=O)cc1C (centres undefined)	·	14	7	11	2	·	·	·
COc1ccc(NC(=O)c2cc3ccccc3o2)cc1OC	-5	20	-8	13	0	16	·	·
CCOc1ccc(NC(=S)N(Cc2ccc(N(C)C)cc2)Cc2ccco2)cc1	-3	9	52*	38	46*	-19	43*	36*
C/C(=N\Nc1nc(C)cc(-c2ccccc2)n1)c1ccccc1	2	28	-5	-2	8	4	·	·
CCOc1cccc2sc(N(CCCN(C)C)C(=O)c3ccc(S(=O)(=O)N4CCc5ccccc5C4)cc3)nc12	-1	26	45*	15	42*	24	23	32*
COc1ccc(Nc2nc(Nc3ccc(OC)cc3)nc(SC3=NCCS3)n2)cc1	-48	20	40	17	39	-9	15	·
Cc1cc(Nc2ccc(F)c(F)c2)nc(-c2ccccc2O)n1	-22	-5	17	-1	14	-1	·	·
CC(C)(C)c1cc(C(=O)N/N=C/c2ccc(F)cc2)n(-c2ccccc2)n1	23	1	51*	46	45*	45	34*	24
COc1ccccc1OCCNC(=O)CN1C(=O)NC2(CCCC2)C1=O	·	8	5	15	-5	·	·	·
O=C(OC1CCN(c2ccc([N+](=O)[O-])cc2)CC1)c1ccccc1	4	-10	7	10	20	3	·	·
O=C(NC(=S)Nc1nc2c(s1)CSc1ccccc1-2)c1ccccc1	-4	35	48*	45	44*	-2	19	30*
CN(CC(=O)O/N=C(\N)c1ccccn1)S(=O)(=O)c1ccc(Br)cc1	-7	20	32	23	13	·	·	·
Cc1ccc(C(C)NC(=O)C2CCCC2)c(C)c1 (centres undefined)	14	7	4	5	-10	12	·	·
O=c1c2ccccc2nc2c3ccccc3c(NCc3cccnc3)nn12	-17	13	54*	24	49*	14	64*	51*
COc1ccc(C(=O)/C=C/Nc2cc(C)ccn2)cc1	-15	21	-2	46	13	-14	·	·
COc1cc2c(cc1NS(=O)(=O)N1CCCCC1)oc1ccccc12	-33	-13	41*	39	44*	4	37*	35*
Cc1nn(-c2ccccc2)c2c1C1(C(=O)N(C)c3ccccc31)C(C#N)=C(N)O2 (centres undefined)	·	-7	67*	39	41*	-14	54*	30
CCNC(=S)N/N=C(\C)c1ccc2ccccc2c1OC(F)F	-1	28	47*	32	56*	10	-1	41*
C=CCc1ccc(OCCOc2cccc3ccc(C)nc23)c(OC)c1	·	6	42*	46	52*	-9	32*	31*
CCc1cccc2c(C(=O)COC(=O)c3ccc([N+](=O)[O-])s3)c[nH]c12	?	47	64*	-93	74*	101	23	76*
O=c1c2ccccc2nc2c3ccccc3c(NCc3ccccn3)nn12	8	15	71*	35	71*	-2	65*	63*
Cc1ccc(NC(=O)c2ccc3ccccc3n2)nc1	10	-2	52*	43	70*	26	36*	74*
Cc1ccc(/C(N)=N/OC(=O)COc2ccccc2Cl)cc1	·	26	61*	50	40	·	42*	43*
Cc1cccc(/C=C/C(=O)c2ccc([N+](=O)[O-])o2)c1	103*	34	53*	45	89*	·	7	98*
SMILES	PfHsp90 set2	NALP3 yeast inh	tim10-1 inh	tim23-1 inh	TIM10 inh	NALP1 inh	tim10-1 confirm	tim10 confirm
CCCCCCCCO	-17	-4	-13	-5	1	·	·	·
O=c1c(Cl)c(NCc2ccc(F)cc2)cnn1C12CC3CC(CC(C3)C1)C2	5	31	47*	44	52*	-17	38*	-2
CC(C)(C)c1ccc(NC(=S)NCc2cccs2)cc1	8	7	54*	45	46*	-12	40*	33*
COCCCNC(=O)c1ccc(S(=O)(=O)c2ccc(C)cc2)c(NC(C)=O)c1	10	20	-1	0	15	2	·	·
O=[N+]([O-])c1ccc(-c2n(-c3ccccn3)c3ccccc3[n+]2-c2ccccn2)cc1	-12	2	9	21	-9	·	·	·
CC(C)COc1cccc(C(=O)NC(=S)NCc2cccnc2)c1	0	7	47*	39	43*	12	21	-19
Cc1ccsc1/C=N/NC(=S)NCCc1ccccc1	-7	3	54*	18	41*	2	-17	44*
COc1ccc(-c2cc3nc(C)cc(N4CC(C)CC(C)C4)n3n2)cc1 (centres undefined)	-23	10	31	45	23	3	·	·
Cc1ccc(C(C(=O)NC2CCCCC2)N2CCCC2)cc1 (centres undefined)	0	11	15	-3	7	24	·	·
N#Cc1cn(-c2ccccc2)nc1-c1ccc2c(c1)OCCO2	-12	5	16	2	7	-12	·	·
Cc1cc(S(=O)(=O)N2c3ccc(F)cc3CCC2C)ccc1-n1cnnn1 (centres undefined)	-13	25	-2	9	6	23	·	·
FC(F)(F)c1cccc(NC(=S)NNC(=S)Nc2cccc(C(F)(F)F)c2)c1	·	13	47*	40	54*	-1	29	54*
Cc1cc(CN2CCN(CC(=O)Nc3cc(Cl)ccc3-n3cncn3)CC2)no1	11	18	-12	7	5	·	·	·
CCCCOc1ccc(Nc2cc(Cl)ccc2C(=O)O)cn1	-47	9	52*	35	41*	14	26	34*
COc1ccc(C2/C=C\CN(C(=O)Nc3ccccc3)CC(=O)N2Cc2ccc(F)cc2)cc1 (centres undefined)	·	17	18	-12	-1	3	·	·
Oc1ccccc1-c1nc(NCC2CCCO2)c2ccccc2n1 (centres undefined)	-25	17	56*	31	61*	6	40*	27
CC(=O)C1=C(C)Nc2ncnn2C1c1ccccc1 (centres undefined)	20	12	-12	0	-26	17	·	·
Cc1nn2cnnc2c(C)c1Cc1c(F)cccc1Cl	15	-3	-4	32	5	13	·	·
